The target of assay [1] is Serine/threonine-protein kinase PLK3 (Homo sapiens) (UniProt Q9H4B4). The following applies: at 1 µM.
Assay [2] shares this target. The following applies: at 10 µM.
Assay [3] addresses T1, cAMP-dependent protein kinase catalytic subunit PRKX (Homo sapiens) (UniProt P51817).
T1 sequence (whole entry): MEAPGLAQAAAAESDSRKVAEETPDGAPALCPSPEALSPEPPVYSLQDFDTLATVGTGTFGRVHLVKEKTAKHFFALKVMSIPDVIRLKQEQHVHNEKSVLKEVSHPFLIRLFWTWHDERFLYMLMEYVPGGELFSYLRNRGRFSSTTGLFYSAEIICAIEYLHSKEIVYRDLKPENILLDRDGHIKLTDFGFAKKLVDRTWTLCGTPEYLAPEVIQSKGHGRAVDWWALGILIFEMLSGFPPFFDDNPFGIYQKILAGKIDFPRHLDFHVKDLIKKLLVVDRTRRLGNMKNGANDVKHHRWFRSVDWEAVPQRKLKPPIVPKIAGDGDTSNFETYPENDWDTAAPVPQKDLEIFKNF
The following applies: at 1 µM.

For assay [4], the target named is T1, cAMP-dependent protein kinase catalytic subunit PRKX (Homo sapiens). The following applies: at 10 µM.
For assay [5], the target named is Protein-tyrosine kinase 2-beta (Homo sapiens) (UniProt Q14289). The note with it: at 1 µM.
Assay [6] has the same target. The following applies: at 10 µM.
For assay [7], the target named is Receptor-interacting serine/threonine-protein kinase 2 (Homo sapiens) (UniProt O43353). The note with it: at 1 µM.
The target is the same in assay [8]. The note with it: at 10 µM.
Assay [9] has as its target Rho-associated protein kinase 1 (Homo sapiens) (UniProt Q13464). The following applies: at 1 µM.
The target is the same in assay [10]. The following applies: at 10 µM.
The target in assay [11] is Rho-associated protein kinase 2 (Homo sapiens) (UniProt O75116). The following applies: at 1 µM.
Assay [12] shares this target. The following applies: at 10 µM.
The target of assay [13] is Proto-oncogene tyrosine-protein kinase receptor Ret (Homo sapiens) (UniProt P07949). The note with it: at 1 µM.
Assay [14] has the same target. The note with it: at 10 µM.
For assay [15], the target named is Macrophage-stimulating protein receptor (Homo sapiens) (UniProt Q04912). The following applies: at 1 µM.
The target is the same in assay [16]. The note with it: at 10 µM.
The target of assay [17] is Proto-oncogene tyrosine-protein kinase ROS (Homo sapiens) (UniProt P08922). The note with it: at 1 µM.
Assay [18] shares this target. The note with it: at 10 µM.
The target of assay [19] is T2, Tyrosine-protein kinase receptor TYRO3 (Homo sapiens) (UniProt Q06418).
T2 sequence (whole entry): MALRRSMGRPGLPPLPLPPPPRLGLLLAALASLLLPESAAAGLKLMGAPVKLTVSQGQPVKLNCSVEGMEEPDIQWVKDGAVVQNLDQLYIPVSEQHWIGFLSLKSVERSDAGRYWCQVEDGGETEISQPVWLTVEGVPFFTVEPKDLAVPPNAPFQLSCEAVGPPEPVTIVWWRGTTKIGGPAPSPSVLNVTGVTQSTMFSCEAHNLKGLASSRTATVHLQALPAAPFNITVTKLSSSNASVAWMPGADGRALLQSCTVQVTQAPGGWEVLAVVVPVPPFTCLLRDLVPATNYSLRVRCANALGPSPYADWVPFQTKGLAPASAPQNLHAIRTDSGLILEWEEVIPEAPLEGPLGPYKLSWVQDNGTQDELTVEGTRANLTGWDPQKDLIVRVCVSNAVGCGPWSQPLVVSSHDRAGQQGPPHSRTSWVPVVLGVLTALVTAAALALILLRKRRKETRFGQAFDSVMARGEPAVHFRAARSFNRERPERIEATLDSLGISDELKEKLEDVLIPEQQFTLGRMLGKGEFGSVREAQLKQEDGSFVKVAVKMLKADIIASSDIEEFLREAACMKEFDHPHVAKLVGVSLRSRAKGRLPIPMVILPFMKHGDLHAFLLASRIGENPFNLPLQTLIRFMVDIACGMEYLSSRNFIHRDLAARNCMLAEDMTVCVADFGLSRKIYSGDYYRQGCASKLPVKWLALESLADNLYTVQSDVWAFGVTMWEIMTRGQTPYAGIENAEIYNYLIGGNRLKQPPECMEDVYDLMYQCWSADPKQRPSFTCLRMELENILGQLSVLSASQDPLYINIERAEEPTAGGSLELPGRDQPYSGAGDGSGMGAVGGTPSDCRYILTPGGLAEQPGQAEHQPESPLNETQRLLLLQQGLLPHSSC
The note with it: at 1 µM.

The target in assay [20] is T2, Tyrosine-protein kinase receptor TYRO3 (Homo sapiens). The following applies: at 10 µM.

Residual activity data for seven molecules are collected here from ChEMBL document CHEMBL2218924, “A broad activity screen in support of a chemogenomic map for kinase signalling research and drug discovery” (Biochem J, 2013).

Sequence of Macrophage-stimulating protein receptor (Homo sapiens) (Q04912 25-304 limits assumed): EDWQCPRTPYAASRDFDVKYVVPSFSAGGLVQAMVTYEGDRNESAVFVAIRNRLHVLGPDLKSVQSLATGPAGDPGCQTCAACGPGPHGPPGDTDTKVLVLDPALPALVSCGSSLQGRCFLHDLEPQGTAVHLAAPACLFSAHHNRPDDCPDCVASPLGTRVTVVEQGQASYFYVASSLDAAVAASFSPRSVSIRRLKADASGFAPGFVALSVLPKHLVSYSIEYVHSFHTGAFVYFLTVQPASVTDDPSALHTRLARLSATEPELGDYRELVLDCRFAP
Sequence of Macrophage-stimulating protein receptor (Homo sapiens) (Q04912 310-1400 limits assumed): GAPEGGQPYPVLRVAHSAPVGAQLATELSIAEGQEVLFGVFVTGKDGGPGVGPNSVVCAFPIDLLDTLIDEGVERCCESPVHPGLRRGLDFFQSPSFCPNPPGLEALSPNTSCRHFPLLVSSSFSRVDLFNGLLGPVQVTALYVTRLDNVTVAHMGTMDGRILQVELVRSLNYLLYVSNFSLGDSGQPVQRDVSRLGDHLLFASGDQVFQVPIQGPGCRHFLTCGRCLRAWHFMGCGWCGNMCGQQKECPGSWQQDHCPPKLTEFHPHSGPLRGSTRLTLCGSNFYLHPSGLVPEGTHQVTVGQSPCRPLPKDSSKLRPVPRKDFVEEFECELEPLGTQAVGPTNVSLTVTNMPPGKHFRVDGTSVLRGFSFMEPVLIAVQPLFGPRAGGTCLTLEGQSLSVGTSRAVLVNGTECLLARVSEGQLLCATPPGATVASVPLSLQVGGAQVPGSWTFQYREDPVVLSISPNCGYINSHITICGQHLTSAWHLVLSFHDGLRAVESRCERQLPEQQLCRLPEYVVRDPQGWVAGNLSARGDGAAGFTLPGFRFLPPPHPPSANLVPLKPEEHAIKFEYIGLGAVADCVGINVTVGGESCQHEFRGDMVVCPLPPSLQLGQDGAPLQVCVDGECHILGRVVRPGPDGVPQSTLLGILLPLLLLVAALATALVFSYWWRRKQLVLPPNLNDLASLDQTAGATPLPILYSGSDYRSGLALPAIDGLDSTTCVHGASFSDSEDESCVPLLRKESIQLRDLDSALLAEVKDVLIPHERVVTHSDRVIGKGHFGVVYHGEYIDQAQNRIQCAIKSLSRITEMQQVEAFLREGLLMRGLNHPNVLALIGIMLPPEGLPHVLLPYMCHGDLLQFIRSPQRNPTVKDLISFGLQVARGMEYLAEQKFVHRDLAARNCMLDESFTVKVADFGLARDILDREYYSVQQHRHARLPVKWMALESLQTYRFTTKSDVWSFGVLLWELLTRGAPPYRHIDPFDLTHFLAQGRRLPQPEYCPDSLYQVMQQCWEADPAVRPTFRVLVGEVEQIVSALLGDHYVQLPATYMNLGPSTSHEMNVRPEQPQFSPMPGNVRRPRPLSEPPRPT
Sequence of Receptor-interacting serine/threonine-protein kinase 2 (Homo sapiens) (O43353 whole entry): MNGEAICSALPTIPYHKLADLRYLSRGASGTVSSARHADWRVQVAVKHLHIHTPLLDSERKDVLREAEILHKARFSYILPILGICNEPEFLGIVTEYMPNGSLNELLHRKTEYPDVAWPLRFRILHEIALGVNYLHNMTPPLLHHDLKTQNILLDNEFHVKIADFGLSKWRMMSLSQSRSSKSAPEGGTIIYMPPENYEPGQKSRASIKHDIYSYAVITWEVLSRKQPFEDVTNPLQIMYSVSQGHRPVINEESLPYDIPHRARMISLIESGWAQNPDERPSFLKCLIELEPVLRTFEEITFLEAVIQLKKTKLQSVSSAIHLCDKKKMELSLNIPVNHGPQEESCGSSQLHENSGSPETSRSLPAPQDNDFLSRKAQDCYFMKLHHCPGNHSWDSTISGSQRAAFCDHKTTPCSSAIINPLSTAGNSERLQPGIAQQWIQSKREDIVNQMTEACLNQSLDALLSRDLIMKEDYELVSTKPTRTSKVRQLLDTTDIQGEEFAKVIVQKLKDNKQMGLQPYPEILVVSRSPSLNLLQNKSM
Sequence of Rho-associated protein kinase 2 (Homo sapiens) (O75116 whole entry, looked up): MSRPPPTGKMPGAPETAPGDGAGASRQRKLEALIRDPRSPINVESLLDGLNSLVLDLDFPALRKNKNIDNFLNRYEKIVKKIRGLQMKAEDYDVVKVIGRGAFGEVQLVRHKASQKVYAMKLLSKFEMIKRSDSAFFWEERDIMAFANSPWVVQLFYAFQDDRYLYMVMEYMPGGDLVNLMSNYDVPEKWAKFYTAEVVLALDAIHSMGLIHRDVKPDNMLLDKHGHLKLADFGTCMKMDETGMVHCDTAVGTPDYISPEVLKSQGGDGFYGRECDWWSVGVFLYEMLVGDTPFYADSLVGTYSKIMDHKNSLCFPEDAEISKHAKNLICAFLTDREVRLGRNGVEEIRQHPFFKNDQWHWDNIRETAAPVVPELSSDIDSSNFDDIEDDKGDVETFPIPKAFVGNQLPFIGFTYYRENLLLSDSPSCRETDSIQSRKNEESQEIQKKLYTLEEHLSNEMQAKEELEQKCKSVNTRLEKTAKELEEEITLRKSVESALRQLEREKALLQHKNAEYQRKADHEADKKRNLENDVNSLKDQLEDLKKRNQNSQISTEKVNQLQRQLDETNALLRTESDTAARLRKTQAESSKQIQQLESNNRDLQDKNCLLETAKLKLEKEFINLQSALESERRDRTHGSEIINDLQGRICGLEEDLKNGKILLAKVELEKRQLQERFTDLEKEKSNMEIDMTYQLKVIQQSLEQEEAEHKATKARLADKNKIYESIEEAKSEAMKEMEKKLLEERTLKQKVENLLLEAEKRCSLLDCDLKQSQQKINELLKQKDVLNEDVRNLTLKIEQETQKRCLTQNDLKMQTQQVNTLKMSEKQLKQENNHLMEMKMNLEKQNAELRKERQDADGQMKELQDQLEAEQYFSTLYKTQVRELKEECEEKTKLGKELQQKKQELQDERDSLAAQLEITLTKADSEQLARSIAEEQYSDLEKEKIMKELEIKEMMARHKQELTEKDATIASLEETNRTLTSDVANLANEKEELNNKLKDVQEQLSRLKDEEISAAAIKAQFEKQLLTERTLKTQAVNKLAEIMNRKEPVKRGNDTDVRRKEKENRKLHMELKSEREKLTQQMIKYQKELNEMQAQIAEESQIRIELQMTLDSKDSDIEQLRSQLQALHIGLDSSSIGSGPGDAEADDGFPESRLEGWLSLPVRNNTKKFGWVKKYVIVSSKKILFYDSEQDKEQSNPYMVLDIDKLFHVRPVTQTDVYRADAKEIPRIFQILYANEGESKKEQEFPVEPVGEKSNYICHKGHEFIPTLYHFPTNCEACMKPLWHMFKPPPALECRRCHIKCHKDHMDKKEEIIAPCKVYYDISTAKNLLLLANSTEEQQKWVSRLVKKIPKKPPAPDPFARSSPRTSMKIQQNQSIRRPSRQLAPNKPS
Sequence of Rho-associated protein kinase 1 (Homo sapiens) (Q13464 2-1354 limits assumed): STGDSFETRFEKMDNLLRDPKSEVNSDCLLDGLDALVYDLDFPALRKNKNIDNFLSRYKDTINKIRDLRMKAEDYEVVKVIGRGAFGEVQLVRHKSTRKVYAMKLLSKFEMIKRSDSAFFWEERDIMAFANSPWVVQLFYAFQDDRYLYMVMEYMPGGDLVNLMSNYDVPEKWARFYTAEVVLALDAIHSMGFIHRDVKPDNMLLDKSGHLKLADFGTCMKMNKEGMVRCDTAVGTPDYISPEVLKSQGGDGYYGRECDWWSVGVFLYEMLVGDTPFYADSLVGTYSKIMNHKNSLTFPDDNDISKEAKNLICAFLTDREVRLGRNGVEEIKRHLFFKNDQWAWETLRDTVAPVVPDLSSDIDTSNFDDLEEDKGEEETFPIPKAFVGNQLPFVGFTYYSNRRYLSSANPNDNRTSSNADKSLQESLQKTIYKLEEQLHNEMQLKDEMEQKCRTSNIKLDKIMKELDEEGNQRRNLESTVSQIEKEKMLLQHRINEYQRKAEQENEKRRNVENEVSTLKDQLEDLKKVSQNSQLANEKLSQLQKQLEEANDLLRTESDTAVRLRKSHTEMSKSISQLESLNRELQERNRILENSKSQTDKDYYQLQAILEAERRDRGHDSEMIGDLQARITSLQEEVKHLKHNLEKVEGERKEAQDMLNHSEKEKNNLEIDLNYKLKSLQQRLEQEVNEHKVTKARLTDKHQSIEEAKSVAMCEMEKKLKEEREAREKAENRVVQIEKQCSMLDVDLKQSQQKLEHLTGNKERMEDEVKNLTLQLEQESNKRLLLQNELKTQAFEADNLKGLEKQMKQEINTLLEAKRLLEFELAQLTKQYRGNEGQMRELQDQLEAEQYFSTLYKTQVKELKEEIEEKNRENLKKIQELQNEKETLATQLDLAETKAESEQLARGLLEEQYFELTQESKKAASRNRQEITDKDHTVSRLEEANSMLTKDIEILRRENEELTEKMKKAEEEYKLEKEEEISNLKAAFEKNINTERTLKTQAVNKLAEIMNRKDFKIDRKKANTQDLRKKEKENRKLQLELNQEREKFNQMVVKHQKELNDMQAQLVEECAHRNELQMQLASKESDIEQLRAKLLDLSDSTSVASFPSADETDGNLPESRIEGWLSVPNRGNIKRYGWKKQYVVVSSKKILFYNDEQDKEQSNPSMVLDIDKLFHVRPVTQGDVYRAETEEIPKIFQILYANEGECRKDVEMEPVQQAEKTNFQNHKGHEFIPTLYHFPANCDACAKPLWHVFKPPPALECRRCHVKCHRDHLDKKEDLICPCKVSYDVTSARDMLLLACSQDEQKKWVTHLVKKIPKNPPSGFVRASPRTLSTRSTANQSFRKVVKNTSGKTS

As for `COc1ccc(S(=O)(=O)N(CCO)c2ccccc2CN(C)C/C=C/c2ccc(Cl)cc2)cc1`, the residual activity was 87% (inactive) in [1]; 96% in assay [2]; 88% in assay [3]; 51% in assay [4]; 109% in [5]; 96% in [6]. Also, the residual activity in assay [7] is 92%; in assay [8], 91%; in assay [9], 134%; in assay [10] it was 124%; in assay [11] it was 100%; in assay [12] it was 91%. Moreover, the residual activity came out at 105% in [13]; 87% in [14]; 90% in [15]; 88% in assay [16]; 105% in [17]; 87% in assay [18]. Besides, the figures for the residual activity in assay [19] and in assay [20] were 113% and 112%, respectively.

Consider `O=C1c2ccccc2-[n+]2ccc3c([nH]c4ccccc43)c21`, for which the residual activity was 98% (inactive) in assay [1]; 91% in assay [2]; 92% in [3]; 53% in assay [4]; 101% in [5]; 97% in [6]. Further, the residual activity worked out at 90% in assay [7]; 88% in assay [8]; 126% in [9]; 115% in assay [10]; 89% in assay [11]; 86% in [12]. Further, the residual activity in assay [13] came out at 89%; in assay [14], 75%; in [15], 77%; in assay [16] it was 70%; in assay [17], 89%; in [18], 88%. Also, the residual activity is 104% in assay [19] and 107% in [20].

For the molecule `CC(C)n1cnc2c(NCc3ccccc3)nc(NCCCO)nc21`, the residual activity in assay [1] was 98% (inactive); in [2] it was 95%; in assay [3] it was 130%; in assay [4] it was 88%; in assay [5] it was 102%; in [6], 83%. Further, the residual activity in [7] came to 69%; in [8], 51%; in assay [9] it was 109%; in assay [10], 100%; in [11], 94%; in [12], 90%. The residual activity came out at 96% in [13]; 92% in assay [14]; 88% in assay [15]; 92% in assay [16]; 96% in [17]; 93% in [18]. Also, the residual activity in [19] is 105%; in [20] it was 101%.

Regarding `Nc1ccc2ncnc(NCCc3ccc(Oc4ccccc4)cc3)c2c1`, the residual activity is 102% (inactive) in [1]; 96% in assay [2]; 109% in assay [3]; 58% in [4]; 88% in [5]; 72% in [6]. Further, the residual activity in assay [7] amounted to 102%; in assay [8], 88%; in assay [9], 106%; in [10], 100%; in assay [11], 110%; in assay [12], 94%. For the same molecule, the residual activity in [13] worked out at 76%; in assay [14], 55%; in assay [15], 82%; in assay [16], 70%; in assay [17] it was 107%; in assay [18] it was 100%. For the same molecule, the results for the residual activity in assay [19] and in [20] were 113% and 100%, respectively.

As to `O=Nc1c(-c2c(O)[nH]c3ccccc23)[nH]c2ccccc12`, the residual activity is 96% (inactive) in [1]; 91% in assay [2]; 48% in [3]; 33% in assay [4]; 14% in assay [5]; 2% in assay [6]. For the same molecule, the residual activity in [7] was 60%; in [8], 27%; in assay [9], 108%; in assay [10], 92%; in assay [11], 85%; in assay [12] it was 82%. Further, the residual activity in [13] turned out to be 1%; in [14], 0%; in assay [15], 86%; in assay [16], 71%; in assay [17], 105%; in assay [18], 88%. Further, the residual activity in [19] stood at 62%; in assay [20], 15%.

For the molecule `Nc1n[nH]c2nnc(-c3c(-c4ccccc4)nn4ccccc34)cc12`, the residual activity is 97% (inactive) in assay [1]; 99% in [2]; 92% in assay [3]; 74% in assay [4]; 95% in assay [5]; 72% in assay [6]. The residual activity in [7] amounted to 88%; in assay [8] it was 78%; in assay [9], 106%; in assay [10], 105%; in [11] it was 84%; in assay [12] it was 90%. Besides, the residual activity in assay [13] stood at 108%; in assay [14], 58%; in assay [15], 66%; in assay [16] it was 42%; in assay [17], 91%; in assay [18], 80%. For the same molecule, the residual activity stood at 102% in assay [19] and 99% in assay [20].

Consider `CCC(=O)Nc1ccc2ncnc(Nc3cccc(Br)c3)c2c1`, for which the residual activity in assay [1] is 89% (inactive); in assay [2] it was 86%; in assay [3], 89%; in [4], 94%; in [5], 126%; in assay [6] it was 95%. Moreover, the residual activity in [7] was 50%; in assay [8], 32%; in assay [9], 115%; in [10], 120%; in assay [11], 89%; in assay [12] it was 88%. Moreover, the residual activity came to 86% in [13]; 103% in assay [14]; 90% in assay [15]; 70% in assay [16]; 92% in assay [17]; 98% in [18]. The residual activity in assay [19] worked out at 90%; in assay [20], 93%.
